Screens as filed in PubChem.
PME-1 inh – PME-1 inhibitors via competitive probe labeling, primary screen, biochemical, fluorescence polarization, FP-Rh probe, HTS; AID 2130, 2009; recombinant PME-1; Protein phosphatase methylesterase 1 (Homo sapiens), Q9Y570; inhibition, % at 5.9 µM; hit rate 0.53% among 320,000;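 active = inhibition above the campaign mean of all compounds plus 3 SD, cut at about 26% in these data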;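 note: competitive labeling of PME-1 active site by serine hydrolase directed probe; 0% = PME-1 with DMSO and 100% = wells lacking PME-1 enzyme; inhibitors block probe labeling so polarization falls and inhibition rises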
PREPL inh – PREPL enzyme inhibitors, primary screen, biochemical, fluorescence polarization. recombinant PREPL, fluorescence polarization activity-based probe. Prolyl endopeptidase-like (Homo sapiens), Q4J6C6. inhibition, % at 5.96 µM. hit rate 0.68% among 320,000;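 note: 0% = enzyme with DMSO and 100% = wells lacking enzyme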
LYPLA2 inh – LYPLA2 inhibitors, primary screen, counter-screen for PME1 inhibitor project, biochemical, fluorescence polarization, FP-Rh probe ABPP | Acyl-protein thioesterase 2 (Homo sapiens), O95372 | recombinant LYPLA2 | inhibition, % at 5.9 µM | hit rate 0.38% among 320,000 | AID 2177, 2009;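 active = inhibition above the screen-wide mean plus 3 SD, limit set per campaign, cut at about 26% in these data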;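 note: 0% = LYPLA2 with DMSO and 100% = wells lacking LYPLA2 enzyme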
Target sequence (O95372 whole entry, looked up): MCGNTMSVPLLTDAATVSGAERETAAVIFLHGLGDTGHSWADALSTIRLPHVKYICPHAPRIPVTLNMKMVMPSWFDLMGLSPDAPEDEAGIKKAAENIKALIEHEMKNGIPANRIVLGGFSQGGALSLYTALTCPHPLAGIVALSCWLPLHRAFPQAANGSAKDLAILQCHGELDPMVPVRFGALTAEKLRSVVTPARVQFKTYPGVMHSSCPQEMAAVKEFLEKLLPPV
LYPLA1 counter – LYPLA1 inhibitors, primary screen, counter-screen for PME1 inhibitor project, biochemical, fluorescence polarization, FP-Rh probe ABPP | recombinant LYPLA1 | Acyl-protein thioesterase 1 (Homo sapiens), O75608 | AID 2174, 2009 | hit rate 0.16% among 320,000 | inhibition, % at 5.9 µM;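 active = inhibition above the mean of all tested compounds plus 3 SD, set per campaign, cut at about 14% in these data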;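 note: inhibitors block serine hydrolase probe labeling of LYPLA1 so polarization falls; 0% = enzyme with DMSO and 100% = wells lacking LYPLA1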
Target sequence (O75608 whole entry, looked up): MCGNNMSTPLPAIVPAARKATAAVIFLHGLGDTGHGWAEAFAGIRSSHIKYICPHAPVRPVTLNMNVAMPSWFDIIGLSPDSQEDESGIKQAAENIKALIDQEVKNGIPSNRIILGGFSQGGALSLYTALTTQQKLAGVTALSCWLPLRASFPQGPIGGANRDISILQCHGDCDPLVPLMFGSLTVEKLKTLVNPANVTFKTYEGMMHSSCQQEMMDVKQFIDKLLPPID
GSTO1 inh – inhibitors of recombinant GSTO1, primary screen, counter-screen for RBBP9 inhibitor project, biochemical, fluorescence polarization; activity-based probe fluorescence polarization; inhibition, % at 5.96 µM; hit rate 1.1% among 300,000;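 active = inhibition above the campaign mean inhibition plus 3 SD, cut at about 35% in these data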;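 note: 0% = GSTO1-1 with DMSO and 100% = wells lacking GSTO1-1 enzyme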
Fam108B inh – mouse Fam108B serine hydrolase inhibitors, primary screen, counter-screen for RBBP9 inhibitor project, biochemical, fluorescence polarization; recombinant Fam108B, FP-Rh probe fluorescence polarization; inhibition, % at 9.51 µM; AID 1947, 2009; hit rate 0.33% among 300,000;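 active = inhibition above the screen mean inhibition plus 3 SD, computed separately per campaign, cut at about 18% in these data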;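 note: inhibitors lower polarization as less probe binds the enzyme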
PREPL confirm – human PREPL enzyme inhibitors, confirmation, biochemical, fluorescence polarization; inhibition, % at 5.96 µM; shares compounds with PREPL inh; hit rate 67% among 2,000; recombinant PREPL, fluorescence polarization activity probe; AID 2803, 2010;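 note: 0% = protein with DMSO and 100% = wells lacking protein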
The depositor's hits bear a star; i = inactive; / = not tested or not shown. Sampled rows, rich in hits. Any-hit rate of the full collection: about 2%. Cut-off read from the data, not from the text of the source, unless noted: active = inhibition above about 43%; inactive = the rest.

SMILES	PME-1 inh	PREPL inh	LYPLA2 inh	LYPLA1 counter	GSTO1 inh	Fam108B inh	PREPL confirm
COc1ccc(C(=O)/C=C2\Sc3ccccc3N2C)cc1	4	36	-5	2	12	3	/
COc1cccc(N2CCN(Cc3nc4ccccc4c(=O)[nH]3)CC2)c1	-2	48*	-6	-2	-11	-1	39
CC(C)c1nnc(NC(=O)CCC(=O)N2CCN(c3ccc(Cl)cc3)CC2)s1	2	43*	0	-4	2	-1	43
Cc1c(N=C(N)/N=C(\N)Nc2ccc(Br)cc2)c(=O)n(-c2ccccc2)n1C	-6	14	4	0	-6	-1	/
CCN1/C(=C/C=C/c2sc3ccccc3[n+]2CC)Sc2ccccc21	-296	i	-291	-139	-168	-310	/
CC(C)(C)[C@H]1COC(=O)[C@@H](Cc2ccc(F)cc2)CC/C=C/C[C@@H](CC(=O)N[C@H](CO)Cc2ccccc2)C(=O)N1	/	47*	/	/	/	/	41
Cc1cccn2c(=O)c3cc(C(=O)NCCc4ccccc4)c(=N)n(CCCn4ccnc4)c3nc12	12	66*	-1	-3	5	0	58*
COC(=O)c1[nH]c2ccc(C)cc2c1NC(=O)CN1CCCc2ccccc21	13	49*	1	-1	2	2	48*
COc1cc(C=NNc2ccc(S(=O)(=O)Nc3ccccc3C(=O)O)cc2[N+](=O)[O-])ccc1O	/	55*	/	/	/	/	38
COC(=O)CCC(=O)OC1(C)C(=O)C=C2C=C(C3CC3)N(c3ccc(CO)cc3)C=C2C1=O (centres undefined)	1	26	1	0	21	1	/
O=C(NCCCc1ccccc1)C1CCN(c2nnc(-n3cccc3)s2)CC1	3	19	15	-1	-1	0	/
O=C(CCn1ccc2ccccc21)Nc1ccc(N2CCOCC2)cc1	6	45*	-1	0	-2	5	38
O=C(CN1CCN(c2ccccc2)CC1)Nc1ccc(-n2cnnn2)cc1	-3	0	4	1	-8	-3	/
COC(=O)c1ccccc1OCCOCCOc1cccc2ccc(C)nc12	-1	49*	4	-2	2	1	2
COc1ccc2c(/C=N/Nc3ccc(C(=O)O)cc3)c[nH]c2c1	23	56*	10	3	21	5	10
COC(=O)C1CCN(C(=O)COC(=O)c2cccc(NS(=O)(=O)c3ccccc3)c2)CC1	10	-3	-1	2	-5	0	/
COc1cccc(CN2CCN(Cc3nc(C(C)C)cs3)CC2CCO)c1 (centres undefined)	-2	3	2	1	3	4	/
CC(CCc1ccccc1)NCc1cccc2ccccc12 (centres undefined)	2	-29	-1	1	2	2	/
COc1ccc(C(=O)c2c(C)oc3ccc(O)c(CN4CCOCC4)c23)cc1	2	7	-4	-5	0	3	/
CNC[C@H](Cc1cccc2ccccc12)NC[C@H](CCSC)NCC1CCC(C(C)(C)C)CC1 (some centres undefined)	/	44*	/	/	/	/	34
COc1cc(C(=O)NCC2CCCO2)ccc1OCc1ccc(Cl)cc1Cl (centres undefined)	-1	44*	-4	-8	12	-4	43
CCNc1sc(C(=O)c2cccs2)c(N)c1-c1nc2ccccc2s1	13	10	0	1	-20	4	/
N#C/C(=C\c1cccnc1)c1nc2ccccc2[nH]1	5	56*	-2	-2	2	1	13
COC(=O)C1CCN(CCCOc2ccc(CN3CCN(c4ccc([N+](=O)[O-])cc4)CC3)cc2)CC1	3	52*	6	5	-1	2	44*
N#CC1=C(N)N(c2ccccc2)C(c2ccccc2)C1(C#N)C#N (centres undefined)	9	46*	11	6	-4	6	19
SMILES	PME-1 inh	PREPL inh	LYPLA2 inh	LYPLA1 counter	GSTO1 inh	Fam108B inh	PREPL confirm
CN(Cc1nc(-c2ccncc2)no1)S(=O)(=O)c1ccccc1	0	-12	2	3	-6	0	/
CCN1CCN(c2cc(C)c3cc(NC(=O)CCC(=O)N4CCN(c5ccccc5OC)CC4)ccc3n2)CC1	0	6	1	-2	-1	1	/
Oc1cccc(/C=N/Nc2cc(N3CCOCC3)nc(N3CCOCC3)n2)c1	3	10	-1	-3	2	2	/
Oc1ccc(N2CCN(c3ccnc4cc(Cl)ccc34)CC2)cc1	-1	14	9	1	18	3	/
C#CCOCCOCCOCCNc1nc(N2CCN(C(=O)C(Cc3cc4ccccc4[nH]3)n3cc(C(N)Cc4ccc(O)cc4)nn3)CC2)nc(N2CCN(C(=O)C(CCC(=O)O)n3cc(C(N)C(C)CC)nn3)CC2)n1 (centres undefined)	1	31	0	1	1	-6	/
CCN(CC)c1ccc(-c2sc(Nc3ccccc3)n[n+]2-c2ccc(F)cc2)cc1	3	54*	-1	-1	1	2	66*
CNC(=O)[C@H]1O[C@@H](n2cnc3c(NCc4cccc(I)c4)ncnc32)[C@H](O)[C@@H]1O	4	-9	10	-1	8	2	/
CC1=CCC2COC(c3ccc[n+](Cc4ccccc4)c3)C1C2 (centres undefined)	-2	49*	2	0	6	3	36
COc1ccc(S(=O)(=O)Nc2ccccc2)cc1	-1	18	-2	1	13	-1	/
CC1Cc2ccccc2N1C(=O)COc1ccc2c(c1)OCO2 (centres undefined)	-4	8	-4	-4	3	1	/
C/C(=N\Nc1nc2ccccc2[nH]1)c1ccccn1	5	17	5	0	-4	-3	/
CC(=O)c1c(C)[nH]c(C(=O)OCc2nnc(-c3ccc([N+](=O)[O-])cc3)o2)c1C	/	8	/	/	/	/	/
CN(CC(=O)Nc1cccc(F)c1)C(=O)Cn1cnc2c1c(=O)n(C)c(=O)n2C	-6	1	4	0	-3	0	/
C/C(=N\Nc1nc2ccccc2[nH]1)c1ccc2c(c1)OCO2	-25	47*	-7	1	-2	-2	44*
Cc1c(-c2nnc(SCC(=O)O)n2-c2ccccc2Br)nnn1-c1ccccc1	0	-3	-6	-2	-1	-2	/
O=S(=O)(c1ccc(-c2csc(=Nc3ccccc3)n2CCCN2CCOCC2)cc1)N1CCOCC1	4	44*	0	-2	-3	2	52*
OCCN1CCN(CCCN2c3ccccc3Sc3ccc(Cl)cc32)CC1	5	48*	-3	2	5	-2	41
